This passage reports activity change, negative = inhibition and max response results from PubChem BioAssay (NCATS).

The structures appear in SMILES notation. Where “and” joins values, the source holds several entries; their conditions need not be identical. Equal values may be shown once. Inconclusive results are not listed. Calls of active or inactive are those of the source. Calls follow the shape of the full dose curve.

One experiment is described as follows: qHTS Assay for Lipid Storage Modulators (AID 1519). As to activity change, negative = inhibition: % is scaled to controls: 0 for no effect and ±100 for the full control effect. As to conditions: Drosophila S3 cells, BODIPY lipid droplet/cell ratio, laser cytometry; at 57.5 µM (top of the series); cells loaded with oleic acid. An outline of the steps: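 Cells seeded at 5,000 per well were treated with compounds over a concentration series and loaded with oleic acid (400 uM, as added). Lipid droplet fluorescence (488 nm excitation, 500-530 nm channel) was read by laser-scanning cytometry and normalized to 20 uM Triacsin C.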
In general terms: Quantitative high-throughput screening tests each substance at several concentrations.
Regarding `CCN(CC)C(=O)N1CCN(C)CC1`, the activity change, negative = inhibition is 4.02% (inactive).

For the compound `CCCCC1=NC2(CCCC2)C(=O)N1Cc1ccc(-c2ccccc2-c2nn[nH]n2)cc1`, the activity change, negative = inhibition was -6.83% (inactive).

Turning to `CN(C)CC/C=C1\c2ccccc2Sc2ccc(Cl)cc21`, the activity change, negative = inhibition was 8.38% (inactive).

With `Cc1c(N(C)CS(=O)(=O)O)c(=O)n(-c2ccccc2)n1C`, the activity change, negative = inhibition is 9.06% (inactive).

Consider `Nc1nc2ncc(CNc3ccc(C(=O)N[C@@H](CCC(=O)O)C(=O)O)cc3)nc2c(=O)[nH]1`, for which the activity change, negative = inhibition was 8.45% (inactive).

For the compound `CCCC(=O)Nc1ccc(OCC(O)CNC(C)C)c(C(C)=O)c1` (stereo unspecified), the activity change, negative = inhibition is 5.02% (inactive).

`Cc1cc(=O)n(-c2ccccc2)n1C`: the activity change, negative = inhibition was 0.266% (inactive).

As to `CC(=O)N(O)CCCCCNC(=O)CCC(=O)N(O)CCCCCNC(=O)CCC(=O)N(O)CCCCCN`, the activity change, negative = inhibition was 6.43% (inactive).

In the case of `COc1ccc(CCN2CCC(Nc3nc4ccccc4n3Cc3ccc(F)cc3)CC2)cc1`, the activity change, negative = inhibition was 12.8% (inactive).

For `CCCCOc1cc(C(=O)NCCN(CC)CC)c2ccccc2n1`, the activity change, negative = inhibition is 1.92% (inactive).

For the compound `O=C1c2ccccc2C(=O)C1c1ccccc1`, the activity change, negative = inhibition was 10.4% (inactive).

On to `CN1CCC(=C2c3ccccc3Sc3ccccc32)CC1`, for which the activity change, negative = inhibition is 13.8% (inactive).

Consider `CCN(CCCc1ccccc1)CCCc1ccccc1`, for which the activity change, negative = inhibition was 3.79% (inactive).

Regarding `CCCCc1nc(Cl)c(CO)n1Cc1ccc(-c2ccccc2-c2nn[nH]n2)cc1`, the activity change, negative = inhibition is 9.33% (inactive).

For `CCOC(=O)n1ccn(C)c1=S`, the activity change, negative = inhibition was 8.2% (inactive).

In the case of `COc1cc(OC)cc(OC)c1`, the activity change, negative = inhibition was 0.768% (inactive).

As for `CN1CCN(C(c2ccccc2)c2ccccc2)CC1`, the activity change, negative = inhibition was 7.26% (inactive).

As to `CNCCC=C1c2ccccc2CCc2ccccc21`, the activity change, negative = inhibition is 7.28% (inactive).

With `CCN(CC)CCOC(=O)C(c1ccccc1)C1CCCCC1` (stereo unspecified), the activity change, negative = inhibition is -0.866% (inactive).

`O=C(OCC(O)CO)c1ccccc1Nc1ccnc2cc(Cl)ccc12` (stereo unspecified): the activity change, negative = inhibition was 0.748% (inactive).

Regarding `CC(C)NC[C@@H](O)COc1cccc2ccccc12`, the activity change, negative = inhibition is 2.8% (inactive).

Turning to `C=C(CC)C(=O)c1ccc(OCC(=O)O)c(Cl)c1Cl`, the activity change, negative = inhibition was 1.41% (inactive).

As for `C[N+]1(CCCCC[N+]2(C)CCCC2)CCCC1`, the activity change, negative = inhibition is 3.44% (inactive) and 1.51% (inactive).

On to `CCOc1ccc(Cc2nccc3cc(OCC)c(OCC)cc23)cc1OCC`, for which the activity change, negative = inhibition is -21.1% (inactive).

On to `OC(CCN1CCCCC1)(c1ccccc1)c1ccccc1`, for which the activity change, negative = inhibition was 3.44% (inactive).

Take `CC(C)(CO)[C@@H](O)C(=O)NCCCO`: the activity change, negative = inhibition was 2.51% (inactive).

With `COc1ccc(OC)c(C(O)CNC(=O)CN)c1` (stereo unspecified), the activity change, negative = inhibition was 8.05% (inactive).

Take `Cc1ccc(C(=O)C(C)CN2CCCCC2)cc1` (stereo unspecified): the activity change, negative = inhibition is 1.11% (inactive).

The experiment is the same for the next values; noted with them: Drosophila S3 cells, BODIPY lipid droplet/cell ratio, laser cytometry; measured here: cell count channel max response; cells loaded with oleic acid.
As for `CCN(CC)C(=O)N1CCN(C)CC1`, the max response is -1.64% and 22.2%.

As to `CCCCC1=NC2(CCCC2)C(=O)N1Cc1ccc(-c2ccccc2-c2nn[nH]n2)cc1`, the max response was 15.4%.

Regarding `CN(C)CCCOc1nn(Cc2ccccc2)c2ccccc12`, the max response worked out at 1.49%.

For the compound `CN(C)CC/C=C1\c2ccccc2Sc2ccc(Cl)cc21`, the max response was -15.8% and 5.25%.

As for `Cc1c(N(C)CS(=O)(=O)O)c(=O)n(-c2ccccc2)n1C`, the max response was -6.35% and 7.26%.

As to `Nc1nc2ncc(CNc3ccc(C(=O)N[C@@H](CCC(=O)O)C(=O)O)cc3)nc2c(=O)[nH]1`, the max response is -7.62% and 6.6%.

For the compound `CCCC(=O)Nc1ccc(OCC(O)CNC(C)C)c(C(C)=O)c1` (stereo unspecified), the max response worked out at 16.7%.

Regarding `O=C(COc1ccc(Cl)cc1)N1CCN(Cc2ccc3c(c2)OCO3)CC1`, the max response is -6.27%.

For `Cc1cc(=O)n(-c2ccccc2)n1C`, the max response is -1.15% and 10.6%.

For the compound `CC(=O)N(O)CCCCCNC(=O)CCC(=O)N(O)CCCCCNC(=O)CCC(=O)N(O)CCCCCN`, the max response was -10.2% and 15.7%.

Regarding `COc1ccc(CCN2CCC(Nc3nc4ccccc4n3Cc3ccc(F)cc3)CC2)cc1`, the max response is -13.7% and 8.29%.

With `CCCCOc1cc(C(=O)NCCN(CC)CC)c2ccccc2n1`, the max response was -8.72% and 19.1%.

Turning to `O=C1c2ccccc2C(=O)C1c1ccccc1`, the max response was -13.1% and 15.4%.

On to `CN1CCC(=C2c3ccccc3Sc3ccccc32)CC1`, for which the max response is 3.5% and 5.85%.

In the case of `CCN(CCCc1ccccc1)CCCc1ccccc1`, the max response was 1.49% and 14.3%.

As for `CCCCc1nc(Cl)c(CO)n1Cc1ccc(-c2ccccc2-c2nn[nH]n2)cc1`, the max response was 13.8%.

`CCOC(=O)n1ccn(C)c1=S`: the max response is -4.79% and 2.58%.

As to `COc1cc(OC)cc(OC)c1`, the max response was -0.306%.

As for `CN1CCN(C(c2ccccc2)c2ccccc2)CC1`, the max response is -1.91% and 18%.

As to `CC(C)N=C(N)/N=C(\N)Nc1ccc(Cl)cc1`, the max response is -10.3%.

On to `CNCCC=C1c2ccccc2CCc2ccccc21`, for which the max response is -0.512% and 24.9%.

Take `CC(O)(P(=O)(O)O)P(=O)(O)O`: the max response was -3.25%.

For the compound `CCN(CC)CCOC(=O)C(c1ccccc1)C1CCCCC1` (stereo unspecified), the max response was 11.2%.

With `O=C(OCC(O)CO)c1ccccc1Nc1ccnc2cc(Cl)ccc12` (stereo unspecified), the max response came out at 5.57%.

As for `CC(C)NC[C@@H](O)COc1cccc2ccccc12`, the max response is -4.01% [middle of 4 runs].

For the compound `C=C(CC)C(=O)c1ccc(OCC(=O)O)c(Cl)c1Cl`, the max response was 5.62% and 9.96%.

As for `C[N+]1(CCCCC[N+]2(C)CCCC2)CCCC1`, the max response is -13.3% and 5.22% and -4.18%.

Consider `CCOc1ccc(Cc2nccc3cc(OCC)c(OCC)cc23)cc1OCC`, for which the max response is -4.38%.

For `OC(CCN1CCCCC1)(c1ccccc1)c1ccccc1`, the max response was 1.42% and 9.61%.

Turning to `CC(C)(CO)[C@@H](O)C(=O)NCCCO`, the max response was determined as 21.8%.

Regarding `O=C(CCCN1CCC(O)(c2ccc(Br)cc2)CC1)c1ccc(F)cc1`, the max response was -5.85%.

Regarding `COc1ccc(OC)c(C(O)CNC(=O)CN)c1` (stereo unspecified), the max response came to 10.1%.

Turning to `Cc1ccc(C(=O)C(C)CN2CCCCC2)cc1` (stereo unspecified), the max response amounted to 7.21%.
